The source of these data is PubChem BioAssay (NCI).

Compounds without any hit were thinned out: in the full panel of roughly 79,000, 15% have a hit. Values without a mark were called inactive. Active and inactive are the calls of the source. Cut-off read from the data, not from the text of the source: active = growth inhibition above about 70%; inactive = the rest.

Test [1] is described as follows: NCI Yeast Anticancer Drug Screen. Data for the rad50 strain (AID 155).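 Note: 0% = growth of vehicle-only cultures of the same strain.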 The note with it: S. cerevisiae rad50 strain growth inhibition, stronger effect = higher value. In short, it runs like this: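 Relative growth inhibition (compound vs vehicle) was measured in yeast with a defined repair-gene alteration.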
Test [2] can be described thus: NCI Yeast Anticancer Drug Screen. Data for the mec2-1 strain (AID 157). Particulars: S. cerevisiae mec2-1 strain, stronger effect = higher value. In short, it runs like this:
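mec2-1 yeast strain, carrying an alteration in DNA damage repair or cell cycle control, was exposed to compounds; growth inhibition was measured relative to vehicle-treated controls.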

Test [3] in a line: NCI Yeast Anticancer Drug Screen. Data for the sgs1 mgt1 strain (AID 161).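 Note: 0% = growth of cultures given vehicle only.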 Particulars: S. cerevisiae sgs1 mgt1 strain, stronger effect = higher value. In short, it runs like this: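 Compounds are added to genetically altered yeast, and growth is compared with cultures given vehicle alone to give percent inhibition.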
Test [4] can be described thus: NCI Yeast Anticancer Drug Screen. Data for the cln2 rad14 strain (AID 165).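 Note: 0% = growth equal to vehicle treated cultures.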 Particulars: S. cerevisiae cln2 rad14 strain, stronger effect = higher value. In short, it runs like this:
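Yeast carrying cln2 and rad14 alterations (cell cycle control and DNA damage repair) were exposed to compounds. Growth inhibition was measured against vehicle-treated controls.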

A short description of test [5]: NCI Yeast Anticancer Drug Screen. Data for the bub3 strain (AID 167). The note with it: S. cerevisiae bub3 mutant strain, stronger effect = higher value. In short, it runs like this: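 Screening used yeast with an engineered genetic alteration affecting cell cycle control. Compound-exposed cultures were compared with vehicle cultures, and reduced growth was taken as inhibition.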

Test [6] can be described thus: NCI Yeast Anticancer Drug Screen. Data for the mlh1 rad18 strain (AID 175). The note with it: S. cerevisiae mlh1 rad18 strain growth inhibition, stronger effect = higher value. In short, it runs like this: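 Growth inhibition of the yeast strain was measured after compound exposure and expressed relative to vehicle-treated controls. The strain carries defined defects in DNA damage repair.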

Setting [7] is: at 5.0 µM (retest, dose inferred, filed as 0.5).
[8] abbreviates: at 50.0 µM (retest, dose inferred, filed as 5.0).

Take `COc1ccccc1C(=O)N(Cc1ccccc1)c1ccc(Cl)c(C(=O)OC(C)C)c1`: the growth inhibition in test [1] (setting [7]) is 28%; in test [1] (setting [8]), 59%; in test [1] (at 50.0 µM) it was 15.3%; in test [2] (setting [7]) it was -7%; in test [2] (setting [8]), 14%; in test [2] (at 50.0 µM), 1.25%. In addition, the growth inhibition in test [3] (setting [7]) was 1%; in test [3] (setting [8]), 33%; in test [3] (at 50.0 µM) it was -33.3%; in test [4] (setting [7]), -6%; in test [4] (setting [8]) it was 14%; in test [4] (at 50.0 µM), 10.5%. In addition, the growth inhibition in test [5] (setting [7]) was -55%; in test [5] (setting [8]) it was 15%; in test [5] (at 50.0 µM), -8.1%; in test [6] (setting [7]) it was 3%; in test [6] (setting [8]), 31%; in test [6] (at 50.0 µM), 19.1%.
In the case of `Cc1ccc(N=Nc2ncccc2O)cc1C`, the growth inhibition is -157% in test [1] (setting [7]); 95% (active) in test [1] (setting [8]); 98.8% (active) in test [1] (at 50.0 µM); -49% in test [2] (setting [7]); 95% (active) in test [2] (setting [8]); 98.2% (active) in test [2] (at 50.0 µM). Further, the growth inhibition in test [3] (setting [7]) is -67%; in test [3] (setting [8]) it was 95% (active); in test [3] (at 50.0 µM), 98.4% (active); in test [4] (setting [7]), -64%; in test [4] (setting [8]), 93% (active); in test [4] (at 50.0 µM), 87.4% (active). In addition, the growth inhibition is -85% in test [5] (setting [7]); 96% (active) in test [5] (setting [8]); 97.7% (active) in test [5] (at 50.0 µM); -121% in test [6] (setting [7]); 95% (active) in test [6] (setting [8]); 98.2% (active) in test [6] (at 50.0 µM).
For `CCN1C(/C=C/c2ccc(O)c3ncccc23)CCC2CC(C)CCC21` (stereo unspecified), the growth inhibition was 20% in test [1] (setting [7]); 94% (active) in test [1] (setting [8]); 95.3% (active) in test [1] (at 50.0 µM); 12% in test [2] (setting [7]); 97% (active) in test [2] (setting [8]); 95.5% (active) in test [2] (at 50.0 µM). Besides, the growth inhibition in test [3] (setting [7]) was 62%; in test [3] (setting [8]), 96% (active); in test [3] (at 50.0 µM), 95.5% (active); in test [4] (setting [7]) it was 10%; in test [4] (setting [8]) it was 90% (active); in test [4] (at 50.0 µM) it was 88.9% (active). The growth inhibition in test [5] (setting [7]) was 30%; in test [5] (setting [8]) it was 94% (active); in test [5] (at 50.0 µM), 94% (active); in test [6] (setting [7]) it was 41%; in test [6] (setting [8]), 94% (active); in test [6] (at 50.0 µM) it was 94.3% (active).
In the case of `Cc1cccc(/C=N\OCCc2ccccc2)n1`, the growth inhibition in test [1] (setting [7]) was 0%; in test [1] (setting [8]) it was 85% (active); in test [1] (at 50.0 µM) it was -3.05%; in test [2] (setting [7]), -6%; in test [2] (setting [8]), 53%; in test [2] (at 50.0 µM) it was 80.2% (active). The growth inhibition in test [3] (setting [7]) is 1%; in test [3] (setting [8]), 84% (active); in test [3] (at 50.0 µM) it was 16.6%; in test [4] (setting [7]), -14%; in test [4] (setting [8]) it was 21%; in test [4] (at 50.0 µM) it was -14.1%. The growth inhibition in test [5] (setting [7]) was 2%; in test [5] (setting [8]), 94% (active); in test [5] (at 50.0 µM), 47.7%; in test [6] (setting [7]), -2%; in test [6] (setting [8]) it was 88% (active); in test [6] (at 50.0 µM), 32.8%.
Turning to `Oc1c(Cl)cc(C(c2cc(Cl)c(O)c(Cl)c2)C(c2cc(Cl)c(O)c(Cl)c2)c2cc(Cl)c(O)c(Cl)c2)cc1Cl`, the growth inhibition in test [1] (setting [7]) is 99% (active); in test [1] (setting [8]), 98% (active); in test [1] (at 50.0 µM) it was 92.5% (active); in test [2] (setting [7]), 99% (active); in test [2] (setting [8]), 98% (active); in test [2] (at 50.0 µM) it was 95.8% (active). The growth inhibition in test [3] (setting [7]) is 99% (active); in test [3] (setting [8]) it was 98% (active); in test [3] (at 50.0 µM) it was 42.8%; in test [4] (setting [7]) it was 98% (active); in test [4] (setting [8]) it was 98% (active); in test [4] (at 50.0 µM), 92% (active). Besides, the growth inhibition in test [5] (setting [7]) was 99% (active); in test [5] (setting [8]), 98% (active); in test [5] (at 50.0 µM), 93.9% (active); in test [6] (setting [7]), 99% (active); in test [6] (setting [8]) it was 98% (active); in test [6] (at 50.0 µM), 96.8% (active).
Take `CCOC(=O)CN1C(=O)S/C(=C/c2ccc([N+](=O)[O-])o2)C1=O`: the growth inhibition in test [1] (setting [7]) is 9%; in test [1] (setting [8]), 93% (active); in test [1] (at 50.0 µM), 77.2% (active); in test [2] (setting [7]), 3%; in test [2] (setting [8]), 94% (active); in test [2] (at 50.0 µM), 76% (active). For the same molecule, the growth inhibition is 12% in test [3] (setting [7]); 98% (active) in test [3] (setting [8]); 91.3% (active) in test [3] (at 50.0 µM); -3% in test [4] (setting [7]); 89% (active) in test [4] (setting [8]); 56.3% in test [4] (at 50.0 µM). The growth inhibition in test [5] (setting [7]) is 3%; in test [5] (setting [8]), 96% (active); in test [5] (at 50.0 µM), 86% (active); in test [6] (setting [7]), 21%; in test [6] (setting [8]), 96% (active); in test [6] (at 50.0 µM), 87.1% (active).
As for `CC(C)c1cccc(O)c1O`, the growth inhibition in test [1] (setting [7]) is 7%; in test [1] (setting [8]), 1%; in test [1] (at 50.0 µM), 87.2% (active); in test [2] (setting [7]), -7%; in test [2] (setting [8]), 14%; in test [2] (at 50.0 µM), 89.4% (active). Moreover, the growth inhibition in test [3] (setting [7]) was 9%; in test [3] (setting [8]) it was 13%; in test [3] (at 50.0 µM) it was 82.3% (active); in test [4] (setting [7]), 23%; in test [4] (setting [8]) it was 38%; in test [4] (at 50.0 µM) it was 86.3% (active). Further, the growth inhibition in test [5] (setting [7]) was -1%; in test [5] (setting [8]), 45%; in test [5] (at 50.0 µM), 89.5% (active); in test [6] (setting [7]), -1%; in test [6] (setting [8]) it was 4%; in test [6] (at 50.0 µM), 86.9% (active).
